Only some compounds are listed: those with a hit (about 4.6% of all), similar ones and a draw of the others.
D1 antag: human D1 dopamine receptor antagonism. activity change, negative = inhibition, % at 10 µM. HEK293 TREx D1 cells, calcium flux, dopamine EC80; stronger effect = lower value. 360,000 tested, 3.2% active; in the data active = activity change below about -30%; note: % is set by controls: 0 for no effect and ±100 for the full control effect
Target sequence (P21728 whole entry, looked up): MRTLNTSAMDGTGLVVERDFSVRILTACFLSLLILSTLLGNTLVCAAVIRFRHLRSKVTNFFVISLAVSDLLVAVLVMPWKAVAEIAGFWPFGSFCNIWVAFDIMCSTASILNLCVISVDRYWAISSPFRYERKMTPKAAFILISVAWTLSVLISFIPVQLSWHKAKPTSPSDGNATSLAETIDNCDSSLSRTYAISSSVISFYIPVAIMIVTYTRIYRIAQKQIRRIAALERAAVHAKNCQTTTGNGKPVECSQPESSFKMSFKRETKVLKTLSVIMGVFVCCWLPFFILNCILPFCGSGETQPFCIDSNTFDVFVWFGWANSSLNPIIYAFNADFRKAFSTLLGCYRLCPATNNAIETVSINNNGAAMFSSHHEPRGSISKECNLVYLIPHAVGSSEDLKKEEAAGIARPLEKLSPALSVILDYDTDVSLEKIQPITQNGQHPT
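Cells carrying a force-coupled, tetracycline-inducible human D1 receptor report calcium flux. Each well gets a 10 s baseline, compound with 180 s monitoring, then an EC80 dopamine stimulus with a second 180 s kinetic read.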
D1 ag: human D1 receptor agonism. P21728. HEK293 T-REx D1 cells, calcium flux, agonist mode. activation, % at 2 µM. 360,000 tested, 1% active. AID 504660; note: 0% is about no effect
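Tetracycline-induced HEK293 TREx D1 cells, force-coupled to calcium signalling, were dye-loaded with a no-wash calcium kit. Compound was pin-added after a 10 s baseline. Fluorescence was read kinetically at 1 cycle/s for 180 s, with calcium rises flagged as agonism.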
D1 potentiator: enhances dopamine response at the human D1 receptor; P21728; HEK293 TREx D1 cells, calcium flux, dopamine EC20 potentiation; potentiation, % at 10 µM; 360,000 tested, 0.036% active; AID 504651; in the data active = potentiation above about 30%; note: 0% is about no effect
TRHR PAM: allosteric enhancers of human TRH receptor; 360,000 tested, 0.66% active; TRHR cells, fluo-8 calcium fluorescence, EC20 TRH enhancement; enhancement, % at 2 µM; in the data active = enhancement above about 30%; note: 0% is about no effect
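Enhancer read-out: after compound pinning and an initial kinetic agonist-mode read, an EC20 of TRH (10 nM final) was injected and fluo-8 calcium signal (Ex 480/Em 530) followed at 1 s/cycle for 100 cycles in TRHR-expressing cells.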
Epigenetic reg: derepresses silenced GFP reporter in murine cells. murine LDR cells, GFP reporter derepression, 30 h. Potency, µM (series often up to 53.9 µM), without a hit: top-dose GFP activation, actives largely listed as activators. 280,000 tested, 0.2% active; active = well fitted activation curve with a large enough effect; note: potency is the fitted concentration of half-maximal effect; % of control where 0% means no effect; nearly all actives have a fitted effect of over 60% in size
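Reporter derepression read as number of fluorescent GFP-positive objects, 20-120 um in size, counted by laser-scanning cytometer. Mouse LDR line with an epigenetically silenced CMV-GFP locus; compound incubation 30 h, 37 C.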
TRHR ag: agonists of human TRH receptor | 360,000 tested, 0.18% active | TRHR cells, calcium flux fluo-8, FDSS agonist mode | AID 493084 | activation, % at 2 µM | P34981; note: 0% is about no effect
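In this calcium-flux screen, cells bearing human TRHR are dye-loaded with fluo-8, baselined for 10 cycles, then exposed to library compounds; positive kinetic calcium responses during the agonist phase mark hits, with TRH as control.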
* = called active by the depositor; ? = inconclusive; nt = not tested or not shown; ! = a repeat was not active; [ ] = dose if it differs, or a comment. Cut-off read from the data, not from the text of the source, unless noted: active = activation above about 30%; inactive = the rest.

SMILES	D1 antag	D1 ag	D1 potentiator	TRHR PAM	Epigenetic reg	TRHR ag
Cn1c(CN2CCN(C(=O)c3ccccc3Cl)CC2)nc2cc([N+](=O)[O-])ccc21	-77*	2	-4	1	-1%	1
Cc1cc(C)cc(NC(=O)C(NCCN2CCOCC2)c2ccccc2)c1 (centres undefined)	-54*	6	-7	0	-1%	0
O=S(=O)(Nc1cccc(CCc2ccccn2)c1)c1cc(Cl)ccc1Cl	0	4	-5	-2	1%	-1
CC(C)NC(=O)c1ccccc1NC(=O)C1CC(=O)N(C(C)C)C1 (centres undefined)	10	3	-3	5	nt	0
CCC(C)NC(=O)CSc1nc2cc(S(=O)(=O)N3CCOCC3)ccc2n1CC (centres undefined)	-32*	-1	1	1	nt	0
CC1=C(C(=O)NCc2cccc(Cl)c2)C2(CCCCCC2)OC1=O	-31*	1	-2	17	0%	-1
CC(OC(=O)c1cccc(-n2cnnn2)c1)C(=O)Nc1cccc(Cl)c1 (centres undefined)	-36*	8	-5	-3	nt	0
Cc1ccc(Oc2ncccc2C(=O)NCC(=O)O)cc1	-88*	3	-13	5	1%	1
Cc1nnc(N2C(=O)C(O)=C(C(=O)c3ccco3)C2c2ccc(F)cc2)s1 (centres undefined)	10	36*	0	11	-1%	21
COc1ccc(CNCCSc2nnnn2-c2ccccc2)cc1	-1	14	3	5	5%	0
CCOC(=O)c1c(CN2CCOCC2)oc2ccc(OC)cc12	-45*	2	-5	4	-1%	0
Cc1cc(C)cc(Oc2coc3c(CN4CCN(C)CC4)c(O)ccc3c2=O)c1	-4	-2	0	2	1%	0
C#CCOCCOCCOCCNc1nc(N2CCOCC2)nc(N2CCN(C(=O)CCCCCCCCCCNC(=O)[C@H](CO)n3cc(CCCCCN)nn3)CC2)n1	-4	3	0	5	nt	0
CC(=NCc1ccco1)c1c(C)[nH]n(-c2nc3ccccc3s2)c1=O	-66*	-1	-7	-18	?	0
CCOC(=O)c1ccc(NC(=O)Cn2ncc(Cl)c(Cl)c2=O)cc1	-30	0	-3	1	?	0
CCOC(=O)c1cc(S(=O)(=O)Nc2ccccc2OCC)[nH]n1	-6	1	-1	0	-2%	0
CC(=O)OC[C@@H]1O[C@@H](O/N=C2/C[C@@H](O)[C@@H](O)[C@@H]3[C@@H]4C(=O)N(C[C@@H]5CCCO5)C(=O)[C@H]4CC[C@@H]23)[C@H](OC(C)=O)[C@H](OC(C)=O)[C@@H]1OC(C)=O	nt	nt	nt	nt	0%[10.1 µM]	nt
O=C(CSc1ccc(-c2ccccn2)nn1)NCc1ccc(Cl)cc1	2	-3	-1	32*	0%	-1
COc1cc(C(=O)NNC(=O)C2CSC3(C)CCC(=O)N23)cc(OC)c1OC (centres undefined)	-40*	3	-3	1	nt	3
CCCNC(=O)OC[C@H]1O[C@@H](CCO/N=C\[C@@H](NS(=O)(=O)c2ccc(C)cc2)[C@H](C)/C=C\CC(=O)OC)C=C[C@@H]1Oc1ccc(OC)cc1	nt	nt	nt	nt	0%[10.1 µM]	nt
O=C(Cc1ccccc1)Nc1sc2c(c1C(=O)Nc1ccc(Br)cc1)CCCC2	36	2	-3	20	0%	-1
COc1cc(/C=C/c2nc(C#N)c(N3CCN(C)CC3)o2)cc(OC)c1OC	13	0	-1	-3	15%	0
Cc1ccc(C)c(NC(=O)CCCN2C(=O)C(c3ccccc3)Oc3cccnc32)c1 (centres undefined)	0	5	-4	53*	1%	0
COc1ccc(NC(=S)N2CCN(C(=O)c3ccco3)CC2)c(OC)c1	-68*	2	-7	-3	2%	1
CCc1ccc(-n2c(=O)c3cccnc3n2CC(=O)Nc2ccccc2C(F)(F)F)cc1	-44*	11	-6	-1	-1%	1
SMILES	D1 antag	D1 ag	D1 potentiator	TRHR PAM	Epigenetic reg	TRHR ag
COc1ccccc1NC(=O)C1=C(C)Nc2c(C(=O)Nc3ccc(F)cc3)cnn2C1c1ccc(Cl)cc1 (centres undefined)	-15	7	-4	3	-1%	1
Cc1ccc(NS(=O)(=O)c2cc(Br)cnc2N)c(Cl)c1	6	8	-5	-1	nt	-1
CCC(C)n1c(NC(=O)c2ccccc2)c(C#N)c2nc3ccccc3nc21 (centres undefined)	-5	4	3	-4	20µM*	2
Cc1cc(C)cc(C(=O)NC(=S)Nc2ccc(-c3cc4ccccc4oc3=O)cc2)c1	-57*	0	-10	1	13%	0
Cn1nnnc1SCCNCc1ccc(OCc2ccc(Cl)cc2)cc1	-9	46*	-1	-4	-1%	1
CCCOc1ccc(CNC(=O)C2CCN(C(=O)N3CCOc4ccccc43)CC2)cc1	-32*	2	-4	0	nt	0
CC1CC(C)CN(c2oc(-c3ccco3)nc2C#N)C1 (centres undefined)	-46*	1	4	1	-1%	0
Cc1ccc(C2C(C(=O)c3ccco3)=C(O)C(=O)N2c2ncccn2)cc1 (centres undefined)	-7	4	-3	-2	0%	1
CCCCNC(=O)Cn1cnc2sc(C)c(S(=O)(=O)N3CCN(c4ncccn4)CC3)c2c1=O	-1	2	-8	-5	1%	0
COC(=O)c1ccc(CN2C(=O)NC(CC(C)C)C2=O)cc1 (centres undefined)	-32*	7	2	4	0%	1
COc1ccc(N2CCN(C(=O)Cn3cnc4nc5c(cc4c3=O)CCCC5)CC2)cc1	-31*	4	-4	5	-2%	-1
CCOc1ccc2oc(C(=O)NCc3ccccc3CN3CCCC3)c(C)c2c1	-20	1	-22	5	nt	0
CC(=O)N1CCc2c(sc(NC(=O)CSc3ccc(F)cc3)c2-c2nc3ccccc3s2)C1	nt	2	-2	-3	8%	0
COc1cccc(C(=O)N(Cc2ccco2)c2ccccn2)c1	17	-2	0	1	2%	-1
COCCSc1nc2c([nH]c3ccccc32)c(=O)n1-c1ccc(OC)c(OC)c1	7	-1	-6	0	1%	0
O=C(O)c1cccc(N/N=C/c2sc(N3CCOCC3)nc2-c2ccccc2)c1	3	3	-3	11	3%	-1
CCCCc1ccc(-n2nc3cc(Cl)c(NC(=O)c4ccc(OC)cc4)cc3n2)cc1	2	0	-2	9	1%	1
CCCCNCC#CCOc1cc(C)ccc1C(C)C	6	87*	-2	9	-5%	-1
CN(Cc1ccc(F)cc1)S(=O)(=O)c1nnc(NC(=O)c2ccccc2Br)s1	-45*!	11	-7	-1	1%	0
N=c1c(C(=O)NCC2CCCO2)cc2c(=O)n3ccccc3nc2n1Cc1ccccc1 (centres undefined)	12	-1	-3	0	nt	0
CCOc1ccccc1NC(=O)c1nnn(-c2ccc3c(c2)OCCO3)c1N	10	6	1	8	nt	0
